Reference: PubChem BioAssay (EPA / NIEHS)
Values joined by “and” are separate entries in the source; they are usually repeats but may differ in a detail not shown here. Equal entries are not always repeated. Active and inactive are the calls of the source. How the source made its calls: active means hit-call score of the fitted dose curve at least 0.9, where 1 is the maximum; inconclusive means response in the unintended direction; inactive means score below 0.9.

These compounds were tested on rat Monoamine Oxidase, MAO-A, Central (MAOAC), gene 29253 (assay: NVS_ENZ_rMAOAC: NovaScreen (NVS) Enzymatic Assay for rat Monoamine Oxidase, MAO-A, Central (MAOAC) (AID 2283243);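 further: potency refers to inhibition seen as signal drop below DMSO baseline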).
Method: NVS_ENZ_rMAOAC is a biochemical, single-readout assay that uses extracted gene-proteins from Rat brain in a tissue-based cell-free assay. Measurements were taken 1.5 hours after chemical dosing in a 96-well plate.NVS_ENZ_rMAOAC is one of one assay component(s) measured or calculated from the NVS_ENZ_rMAOAC assay. It is designed to make measurements of enzyme activity, a form of enzyme reporter, as detected with scintillation counting signals by Lysate-based radiodetection technology.Data from the assay component NVS_ENZ_rMAOAC was analyzed into 1 assay endpoint. This assay endpoint, NVS_ENZ_rMAOAC, was analyzed in the positive analysis fitting direction relative to DMSO as the negative control and baseline of activity. Using a type of enzyme reporter, loss-of-signal activity can be used to understand changes in the enzymatic activity as they relate to the gene Maoa. Furthermore, this assay endpoint can be referred to as a primary readout, because this assay has produced multiple assay endpoints where this one serves a enzymatic activity function. To generalize the intended target to other relatable targets, this assay endpoint is annotated to the oxidoreductase intended target family, where the subfamily is monoamine oxidase.
Binding assays used specific radioligands (tritiated, iodinated) with non-radioactive competitive displacement ligands in agonist or antagonist protocols (as indicated) and various reference compounds and inhibitors to titrate specific binding to receptors and transporters. Most enzyme assays (CYPs, kinases, phosphatases, proteases, HDACs) used recombinant protein and specific substrates (fluorescence mostly, some colorimetric and radioactive) and inhibitors, followed by a biochemical separation of substrate and product. All assays for the biochemical HTS were initially run in duplicate at a single concentration (10 uM for CYP450 assays and 25 uM for all others). […] Each assay was run with positive and negative controls, and concurrent controls on every plate. The follow-up (secondary) screen tested active chemical-pairs in concentration series, as well as a few additional assays not tested in the primary screen, some selected negative inactives, and several cases re-run in the concentration series for confirmatory purposes.
In the case of `CC(=O)CCc1ccc(O)cc1`, the AC50 is reported as 17.5 µM (active).
For `CCCCCCCCCCCCCC[N+](C)(C)C`, the AC50 was 31.1 µM (active).
For `Cc1c(Cl)c(=O)oc2cc(O)ccc12`, the AC50 was 12.2 µM (active).
With `CCN(CC)c1ccc2c(C)cc(=O)oc2c1` the AC50 was 8.36 µM (active).
`COCCC(=O)OC` was tested, and the outcome was “inactive”.
`CSc1ccc(O)cc1C` was tested, and the AC50 was 15.7 µM (active).
For `Cc1cc(C)c(O)c(C)c1`, the outcome was “inactive”.
`CC(N)=O` was tested, and the outcome was “inactive”.
With `c1ccc2[nH]c(-c3cscn3)nc2c1` the outcome was “inactive”.
In the case of `O=C1c2ccccc2C(=O)c2c(O)ccc(O)c21`, the AC50 is reported as 18.3 µM (active).
`Nc1nc(N)c2nc(CNc3ccc(C(=O)N[C@@H](CCC(=O)O)C(=O)O)cc3)cnc2n1` was tested, and the AC50 was 0.889 µM (active).
`CC(=O)Nc1ccc(C(=O)CCl)cc1` was tested, and the AC50 was 5.58 µM (active).
`COC(=O)c1ccccc1C(=O)O` was tested, and the outcome was “inactive”.
In the case of `Cc1c2ccccc2c(C)c2c1ccc1ccccc12`, the outcome is reported as “inactive”.
`CC=Cc1ccc(OC)c(OC)c1` was tested, and the AC50 was 17.2 µM (active).
With `O=C1OC2(c3ccccc31)c1cc(I)c(O)c(I)c1Oc1c2cc(I)c(O)c1I` the AC50 was 0.828 µM (active).
With `c1ccc2c(c1)[nH]c1ccccc12` the AC50 was 16.7 µM (active).
For `CCOc1ccc(NC(C)=O)cc1`, the AC50 was 21 µM (active).
For `Nc1cccc2c(N)cccc12`, the AC50 was 25 µM (active).
In the case of `COC(=O)COc1ccc(Cl)cc1Cl`, the AC50 is reported as 13.7 µM (active).
For `O=c1c(-c2ccc(O)cc2)coc2cc(O)cc(O)c12`, the AC50 was 10.6 µM (active) and 12.2 µM (active) and 2.7 µM (active).
`CCCCC(CC)C(=O)OCCOCCOCCOC(=O)C(CC)CCCC` (stereo not given) was tested, and the outcome was “inactive”.
With `Clc1ccc2c(Cl)ccnc2c1` the AC50 was 20.8 µM (active).
For `CCC(=O)OC/C=C(\C)CCC=C(C)C`, the outcome was “inactive”.
For `CCOc1ccc(NC(N)=O)cc1`, the AC50 was 16.6 µM (active).
For `Cc1cc(C)c(C=O)c(C)c1`, the AC50 was 19.9 µM (active).
In the case of `O=C1c2ccccc2C(=O)c2c(Cl)cccc21`, the AC50 is reported as 3.72 µM (active).
In the case of `CN(CCOc1ccc(CC2SC(=O)NC2=O)cc1)c1ccccn1` (stereo not given), the AC50 is reported as 12.9 µM (active).
With `c1ccc2c(c1)ccc1ncccc12` the AC50 was 2.35 µM (active).
In the case of `CCN(CC)CCNc1ccc(CNC=O)c2sc3ccc(OC)cc3c(=O)c12`, the AC50 is reported as 25 µM (active).
`O=C(O)c1cccc(C[C@@H]2COc3ccc(OCc4nc5cc(F)ccc5s4)cc3[C@@H]2O)c1` was tested, and the AC50 was 21 µM (active).
`CN(C)C(=O)Nc1ccc(Cl)c(Cl)c1` was tested, and the AC50 was 13.6 µM (active).
With `CCN(Cc1cccnc1)C(=O)c1cccc(Cl)c1[C@]1(C)C(=O)N(Cc2ccc(OC)cc2OC)c2ccc(Cl)cc21` the AC50 was 2.51 µM (active).
In the case of `CCN(CC)c1ccc(C=O)c(O)c1`, the AC50 is reported as 17.5 µM (active).
`CCCCCc1ccc(O)cc1` was tested, and the AC50 was 17.3 µM (active).
In the case of `CCCCCCCCCCCCCCCCO`, the outcome is reported as “inactive”.
With `C#CC(O)CCC` (stereo not given) the outcome was “inactive”.
In the case of `CC=Cc1ccc(OCC)c(O)c1`, the AC50 is reported as 20.3 µM (active).
In the case of `CN1CCN(Cc2cc(-c3ccc4[nH]c(=O)oc4c3)co2)[C@@H](c2ccc(F)cc2)C1`, the AC50 is reported as 22 µM (active).
For `O=C(c1ccc(O)cc1O)c1ccc(O)cc1O`, the AC50 was 6.91 µM (active).
